Here are results for 38 compounds from the supplement of paper PMC9492666.

Where a name gives a salt, the structure may show the parent alone.
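Also: viability read by CCK-8 kit in 96-well plates, part of a combination screen pairing lipid-metabolism-targeting compounds with erastin.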

The subject of this experiment is HCC1937. As to the kind of experiment: relative cell viability, compound + erastin, vs DMSO (fraction of DMSO control); higher = less growth inhibition. The conditions noted are these: 72 h.
For `O=C(O)CC[C@H](O)C(=O)O` [L-2-Hydroxyglutaric acid disodium] + CCOc1ccccc1-n1c(C(C)N2CCN(C(=O)COc3ccc(Cl)cc3)CC2)nc2ccccc2c1=O [erastin], the relative cell viability came out at 0.747.

On to `C=CC[S+]([O-])C[C@H](N)C(=O)O` (stereo partly drawn) [Alliin] + CCOc1ccccc1-n1c(C(C)N2CCN(C(=O)COc3ccc(Cl)cc3)CC2)nc2ccccc2c1=O [erastin], for which the relative cell viability came out at 0.864.

Consider `O=C(ON1C(=O)CCC1=O)N1CCN(C(c2ccc(Cl)cc2)c2ccc(Cl)cc2)CC1` [Cravatt Reagent] + CCOc1ccccc1-n1c(C(C)N2CCN(C(=O)COc3ccc(Cl)cc3)CC2)nc2ccccc2c1=O [erastin], for which the relative cell viability was 0.886.

On to `CC(C)(Oc1ccc(C2CC2(Cl)Cl)cc1)C(=O)O` (stereo not drawn) [Ciprofibrate] + CCOc1ccccc1-n1c(C(C)N2CCN(C(=O)COc3ccc(Cl)cc3)CC2)nc2ccccc2c1=O [erastin], for which the relative cell viability amounted to 0.848.

`COC(=O)N(CC(=O)O)Cc1cccc(OCc2nc(-c3ccc(Cl)cc3)oc2C)c1` + CCOc1ccccc1-n1c(C(C)N2CCN(C(=O)COc3ccc(Cl)cc3)CC2)nc2ccccc2c1=O [erastin]: the relative cell viability came to 0.734.

For the compound `CC(C)OC(=O)C(C)(C)Oc1ccc(C(=O)c2ccc(Cl)cc2)cc1` [Fenofibrate] + CCOc1ccccc1-n1c(C(C)N2CCN(C(=O)COc3ccc(Cl)cc3)CC2)nc2ccccc2c1=O [erastin], the relative cell viability was 0.878.

For `CCN(CC)Cc1ccc(C(=O)N(CCc2ccccc2OC)[C@@H]2CCNC2)cc1` + CCOc1ccccc1-n1c(C(C)N2CCN(C(=O)COc3ccc(Cl)cc3)CC2)nc2ccccc2c1=O [erastin], the relative cell viability is 0.872.

Consider `CC(C)(Oc1ccc(C(=O)c2ccc(Cl)cc2)cc1)C(=O)O` [Fenofibric acid] + CCOc1ccccc1-n1c(C(C)N2CCN(C(=O)COc3ccc(Cl)cc3)CC2)nc2ccccc2c1=O [erastin], for which the relative cell viability worked out at 0.677.

In the case of `CC[C@H](C)C(=O)O[C@H]1CCC=C2C=C[C@H](C)[C@H](CC[C@@H]3C[C@@H](O)CC(=O)O3)[C@H]21` [Mevastatin] + CCOc1ccccc1-n1c(C(C)N2CCN(C(=O)COc3ccc(Cl)cc3)CC2)nc2ccccc2c1=O [erastin], the relative cell viability is 0.6.

With `NC(N)=N/N=C/c1cccc(Cl)c1Cl` [Raphin1 acetate] + CCOc1ccccc1-n1c(C(C)N2CCN(C(=O)COc3ccc(Cl)cc3)CC2)nc2ccccc2c1=O [erastin], the relative cell viability was 0.718.

As for `C=C(C)[C@@H]1CC[C@]2(C)CC[C@]3(C)[C@H](CC[C@@H]4[C@@]5(C)CCC(=O)C(C)(C)[C@@H]5CC[C@]43C)[C@@H]12` + CCOc1ccccc1-n1c(C(C)N2CCN(C(=O)COc3ccc(Cl)cc3)CC2)nc2ccccc2c1=O [erastin], the relative cell viability turned out to be 0.608.

`CC(C)=CCC[C@](C)(O)[C@H]1CC[C@]2(C)[C@@H]1[C@H](O)C[C@@H]1[C@@]3(C)CC[C@H](O)C(C)(C)[C@@H]3[C@@H](O)C[C@]12C` [(20S)-Protopanaxatriol] + CCOc1ccccc1-n1c(C(C)N2CCN(C(=O)COc3ccc(Cl)cc3)CC2)nc2ccccc2c1=O [erastin]: the relative cell viability was 0.772.

`CCC(=O)O[C@]1(C(=O)CCl)[C@@H](C)C[C@H]2[C@@H]3C[C@H](F)C4=CC(=O)C=C[C@]4(C)[C@@]3(F)[C@@H](O)C[C@@]21C` [Halobetasol Propionate] + CCOc1ccccc1-n1c(C(C)N2CCN(C(=O)COc3ccc(Cl)cc3)CC2)nc2ccccc2c1=O [erastin]: the relative cell viability stood at 0.708.

In the case of `O=C(Nc1ccc(C(O)(C(F)(F)F)C(F)(F)F)cc1)c1ccc(C(F)(F)F)cc1` + CCOc1ccccc1-n1c(C(C)N2CCN(C(=O)COc3ccc(Cl)cc3)CC2)nc2ccccc2c1=O [erastin], the relative cell viability turned out to be 0.366.

Consider `Cc1cc(C)c(S(=O)(=O)N(CCc2cccc(Br)c2)Cc2ccc(-c3cccc(S(C)(=O)=O)c3)cc2)c(C)c1` + CCOc1ccccc1-n1c(C(C)N2CCN(C(=O)COc3ccc(Cl)cc3)CC2)nc2ccccc2c1=O [erastin], for which the relative cell viability was found to be 0.537.

Consider `C/C=C/c1cc(OC)c(OC)cc1OC` [alpha-Asarone] + CCOc1ccccc1-n1c(C(C)N2CCN(C(=O)COc3ccc(Cl)cc3)CC2)nc2ccccc2c1=O [erastin], for which the relative cell viability stood at 0.594.

Turning to `Cc1cnc(C(=O)NCCc2ccc(S(=O)(=O)NC(=O)NC3CCCCC3)cc2)cn1` [Glipizide] + CCOc1ccccc1-n1c(C(C)N2CCN(C(=O)COc3ccc(Cl)cc3)CC2)nc2ccccc2c1=O [erastin], the relative cell viability is 0.732.

For the compound `CCCCCCCCCCOc1ccc(C(=O)Nc2cc(C(=O)NCCCC)ccc2SC)cc1` + CCOc1ccccc1-n1c(C(C)N2CCN(C(=O)COc3ccc(Cl)cc3)CC2)nc2ccccc2c1=O [erastin], the relative cell viability worked out at 0.739.

With `O=C(NNc1ccccc1)c1ccncc1` [PluriSln 1] + CCOc1ccccc1-n1c(C(C)N2CCN(C(=O)COc3ccc(Cl)cc3)CC2)nc2ccccc2c1=O [erastin], the relative cell viability came to 0.518.

As for `COc1cc(F)c(C(C)C)cc1-c1ccc(C(F)(F)F)cc1CN1C(=O)O[C@H](c2cc(C(F)(F)F)cc(C(F)(F)F)c2)[C@@H]1C` [Anacetrapib] + CCOc1ccccc1-n1c(C(C)N2CCN(C(=O)COc3ccc(Cl)cc3)CC2)nc2ccccc2c1=O [erastin], the relative cell viability was 0.557.

Regarding `O=C1/C(=C/c2cccs2)CC/C1=C\c1cccs1` + CCOc1ccccc1-n1c(C(C)N2CCN(C(=O)COc3ccc(Cl)cc3)CC2)nc2ccccc2c1=O [erastin], the relative cell viability came out at 0.514.

As for `Cc1cc(SCc2sc(-c3ccc(C(F)(F)F)cc3)nc2C)ccc1OCC(=O)O` + CCOc1ccccc1-n1c(C(C)N2CCN(C(=O)COc3ccc(Cl)cc3)CC2)nc2ccccc2c1=O [erastin], the relative cell viability was determined as 0.529.

Turning to `CN(CCOc1ccc(CC2SC(=O)NC2=O)cc1)c1ccccn1` (stereo not drawn) [Rosiglitazone] + CCOc1ccccc1-n1c(C(C)N2CCN(C(=O)COc3ccc(Cl)cc3)CC2)nc2ccccc2c1=O [erastin], the relative cell viability was determined as 0.999.

Turning to `Cc1coc2c1C(=O)C(=O)c1c-2ccc2c(C)cccc12` [Tanshinone I] + CCOc1ccccc1-n1c(C(C)N2CCN(C(=O)COc3ccc(Cl)cc3)CC2)nc2ccccc2c1=O [erastin], the relative cell viability amounted to 0.226.

Turning to `O=C(CCCCc1ccc2c(c1)OCO2)N1CCCCC1` + CCOc1ccccc1-n1c(C(C)N2CCN(C(=O)COc3ccc(Cl)cc3)CC2)nc2ccccc2c1=O [erastin], the relative cell viability is 0.549.

Take `O=C(O)c1c[nH]c2cc(Cl)c(-c3ccc(C4(O)CCC4)cc3)cc12` + CCOc1ccccc1-n1c(C(C)N2CCN(C(=O)COc3ccc(Cl)cc3)CC2)nc2ccccc2c1=O [erastin]: the relative cell viability came to 0.599.

For `CC(C)(Oc1ccc(C(=O)c2ccc(Cl)cc2)cc1)C(=O)O` [Choline Fenofibrate] + CCOc1ccccc1-n1c(C(C)N2CCN(C(=O)COc3ccc(Cl)cc3)CC2)nc2ccccc2c1=O [erastin], the relative cell viability was found to be 0.848.

As for `Cc1ccc(Oc2nc3cc(-c4ccc(-c5ccccc5)cc4)c(Cl)cc3[nH]2)cc1C(=O)O` + CCOc1ccccc1-n1c(C(C)N2CCN(C(=O)COc3ccc(Cl)cc3)CC2)nc2ccccc2c1=O [erastin], the relative cell viability came out at 0.553.

Turning to `O=C(O)CCCc1cc2cc(Cl)ccc2n1S(=O)(=O)c1ccc2ncsc2c1` [Lanifibranor] + CCOc1ccccc1-n1c(C(C)N2CCN(C(=O)COc3ccc(Cl)cc3)CC2)nc2ccccc2c1=O [erastin], the relative cell viability is 0.672.

Regarding `Oc1ccc(/C=C/c2cc(O)cc(O)c2)cc1` [Resveratrol] + CCOc1ccccc1-n1c(C(C)N2CCN(C(=O)COc3ccc(Cl)cc3)CC2)nc2ccccc2c1=O [erastin], the relative cell viability was 0.635.

As for `CN(C)C(=N)NC(=N)N` [Metformin hydrochloride] + CCOc1ccccc1-n1c(C(C)N2CCN(C(=O)COc3ccc(Cl)cc3)CC2)nc2ccccc2c1=O [erastin], the relative cell viability was 0.943.

For `Cc1nc2ccc(C(=O)N3CCC4(CC3)CC(=O)c3c(cnn3C(C)C)C4)cc2[nH]1` + CCOc1ccccc1-n1c(C(C)N2CCN(C(=O)COc3ccc(Cl)cc3)CC2)nc2ccccc2c1=O [erastin], the relative cell viability was determined as 0.619.

For the compound `O=C1C(SCCO)=C(SCCO)C(=O)c2ccccc21` + CCOc1ccccc1-n1c(C(C)N2CCN(C(=O)COc3ccc(Cl)cc3)CC2)nc2ccccc2c1=O [erastin], the relative cell viability worked out at 0.575.

`CCc1c(C(=O)C(N)=O)c2c(OCC(=O)O)cccc2n1Cc1ccccc1` [Varespladib] + CCOc1ccccc1-n1c(C(C)N2CCN(C(=O)COc3ccc(Cl)cc3)CC2)nc2ccccc2c1=O [erastin]: the relative cell viability was found to be 0.547.

Consider `COCCNC(=O)Nc1ccc2nc(-c3cccs3)c(-c3cccs3)nc2c1` [Ac-CoA Synthase Inhibitor1] + CCOc1ccccc1-n1c(C(C)N2CCN(C(=O)COc3ccc(Cl)cc3)CC2)nc2ccccc2c1=O [erastin], for which the relative cell viability is 0.597.

Regarding `NC(=O)c1ncn([C@@H]2O[C@H](CO)[C@@H](O)[C@H]2O)c1N` [AICAR (Acadesine)] + CCOc1ccccc1-n1c(C(C)N2CCN(C(=O)COc3ccc(Cl)cc3)CC2)nc2ccccc2c1=O [erastin], the relative cell viability stood at 0.85.

Regarding `Cc1c(C(=O)NN2CCOCC2)nn(-c2ccc(Cl)cc2Cl)c1-c1ccc(I)cc1` + CCOc1ccccc1-n1c(C(C)N2CCN(C(=O)COc3ccc(Cl)cc3)CC2)nc2ccccc2c1=O [erastin], the relative cell viability turned out to be 0.1.

`Nc1ncnc2c1ncn2C1OC(COP(=O)(O)O)C(O)C1O` (stereo not drawn) [Adenosine 5'-monophosphate monohydrate] + CCOc1ccccc1-n1c(C(C)N2CCN(C(=O)COc3ccc(Cl)cc3)CC2)nc2ccccc2c1=O [erastin]: the relative cell viability was found to be 0.97.
